Compound activity: PubChem BioAssay, National Center for Advancing Translational Sciences (NCATS)
HT1080 IDH1KD tx = HT-1080 IDH1 knockdown cell toxicity (counter line) | HT-1080 IDH1 knockdown viability, ATP luminescence, 48 h | Potency, µM (highest dose often 46.1 µM), for the others: at the highest dose activity, negative = toxicity, hits mostly cytotoxic | 360,000 compounds, 2% hits | AID 686971;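 further: 0% = DMSO wells and -100% = cell-free medium wells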
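Assay cells: HT-1080 with IDH1 knockdown, 750 per well, RPMI/5% FBS. Exposure: 48 h at 37 °C following 2 h pre-incubation. Read: CellTiter-Glo luminescence; fitted concentration-response, curve class assigned.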
TDP1 cell noCPT = qHTS for Inhibitors of human tyrosyl-DNA phosphodiesterase 1 (TDP1): qHTS in cells in absence of CPT; DT40 Tdp1-/- hTDP1 cells, no CPT, ATP luminescence, 48 h; Potency, µM (titrated, usually from 46.2 µM), without a hit: at the top dose activity change, negative = growth inhibition, usual class: inhibitors; 420,000 compounds, 15% hits; further: nearly all actives have a fitted effect of over 55% in size
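Growth of hTDP1-complemented DT40 Tdp1-knockout cells is measured by ATP luminescence after at least 48 hr compound exposure at 37 °C, with DMSO substituting for the 20 nM CPT used in the parallel screen.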
DT40 TDP1 CPT = growth inhibition of DT40 Tdp1-/-;hTDP1 cells with camptothecin (screen for TDP1 inhibitors) | AID 686979 | 420,000 compounds, 12% hits | Potency, µM (doses to about 46.2 µM), for the others: top-dose activity change, negative = growth inhibition, hits mostly inhibitors | chicken DT40 Tdp1-/-;hTDP1 cells + 20 nM CPT, ATP luminescence, 48 h; further: nearly all actives have a fitted effect of over 55% in size
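Cell growth measured by CellTiter-Glo luminescence after a minimum 48 h, 37 C compound exposure with 20 nM CPT in Tdp1-knockout DT40 cells stably expressing hTDP1, seeded 400/well; qHTS titration format.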
HT1080-NT tox = kills 2HG-producing HT-1080-NT fibrosarcoma cells. HT-1080-NT fibrosarcoma viability, CellTiter-Glo ATP luminescence, 48 h. Potency, µM (titrated, usually from 46.1 µM), for inactives: at the top dose activity, negative = less viability, actives largely listed as cytotoxic. 360,000 compounds, 1.6% hits. AID 686970;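 further: NT is the 2HG producing partner of a matched IDH1 knockdown line; 0% = DMSO-treated cells and -100% = media-only wells without cells; nearly all actives have a fitted effect of over 55% in size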
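Viability by CellTiter-Glo luminescence after 48 h compound exposure at 37C of HT-1080-NT cells (750/well, RPMI, 5% FBS). % activity scaled between DMSO wells and medium-only wells, then curve-fitted and categorized by curve class.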
KB-3-1 cytotox = KB-3-1 parental cell cytotoxicity; 400,000 compounds, 1.4% hits; Potency, µM (doses to about 46.1 µM), most hits filed as cytotoxic; KB-3-1 viability, CellTiter-Glo ATP luminescence, 72 h; AID 1347075; further: nearly all actives have a fitted effect of over 60% in size
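KB-3-1 parental drug-naive adenocarcinoma cells in DMEM/10% FBS, incubated 72 h at 37 C with pin-transferred compounds across a concentration series. Viability by CellTiter-Glo luminescence; concentration-response curves fitted after normalization.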
KB-V1 MDR tox = kills drug-selected multidrug resistant KB-V1 cells. KB-V1 MDR cells viability, CellTiter-Glo, 72 h. Potency, µM (titrated, usually from 46.1 µM), usual class: cytotoxic. 400,000 compounds, 3.4% hits. AID 1347076; further: nearly all actives have a fitted effect of over 60% in size
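Cells of the MDR subline KB-V1 are plated, dosed with compound at multiple concentrations, and incubated 72 h at 37 degrees C; CellTiter-Glo is then added and luminescence read after 10 min.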
Active calls of the source: *; i = inactive; ? = inconclusive; . = no result given; [ ] = remark or other dose. Sampled rows, rich in hits. Any-hit rate of the full collection: about 19%. The call rests on the fitted dose curve; in most records, active means well fitted curve in the direction sought with a large enough effect; inconclusive means small, poorly fitted or top-dose-only effect, or another doubt; inactive means no such curve, though single readings can be large; an effect the other way counts as inactive or inconclusive. Unless noted, on the % scale 0 is the no-effect control and ±100 the full control effect; potency means the concentration at half of the fitted maximal effect.

SMILES	HT1080 IDH1KD tx	TDP1 cell noCPT	DT40 TDP1 CPT	HT1080-NT tox	KB-3-1 cytotox	KB-V1 MDR tox
CCc1nc(Oc2cccc(F)c2)c2oc3ccccc3c2n1	.	?	?	.	i	i
CCCCNC(=O)C[C@@H]1C[C@@]2(C(=O)OCC)CCC=C2N(Cc2ccc3c(c2)OCO3)C1=O	2%	?	?	6%	i	i
COc1ccc(NS(=O)(=O)c2cc(NC(=O)CCSc3ccccc3)ccc2OC)cc1	-13%	?	?	-10%	i	?
Cc1ccc(C(=O)Nc2cccc(C(F)(F)F)c2)cc1Nc1ncnc2nc[nH]c12	-2%	21µM*	26µM*	-4%	?	?
CC(OC(=O)C1CC1)C(=O)Nc1ncc(Cl)cc1Cl (stereo unspecified)	2%	9%	0%	5%	i	?
CCOc1ccc(S(=O)(=O)N2CCN(c3nc(-c4ccccc4)nc4ccccc34)CC2)cc1	13%	-16%	5%	14%	.	.
COc1ccc(CNC(=O)c2ccc(S(=O)(=O)N3CC(C)CC(C)C3)cc2)cc1OC (stereo unspecified)	-8%	?	?	-4%	i	7.3µM*
O=C(C(Cc1ccccc1)n1cccc1)N1CCN(c2ccccc2)CC1 (stereo unspecified)	0%	26µM*	23µM*	18%	?	i
COC(=O)c1sccc1S(=O)(=O)NC(C)c1cnn(-c2ccc(OC)cc2)c1C (stereo unspecified)	0%	?	-29%	-5%	i	i
Cc1ccc(-n2nnnc2SCC(=O)N2CCc3ccccc3C2)c(C)c1	1%	-21%	-21%	6%	i	7.3µM*
COc1ccc(NC(=O)c2ccco2)cc1NC(=O)COc1ccc(Cl)c(C)c1	.	?	?	.	i	i
Cc1ccc(NC(=O)c2nc[nH]c2C(=O)N(C)CCO)cc1	10%	-13%	1%	8%	i	i
Cc1cccc(N(C)C(=O)CCNS(=O)(=O)c2ccc3c(c2)CCN3C(=O)C2CC2)c1	.	21µM*	16µM*	.	i	i
COc1ccc(-c2cc(=O)oc3cc(OC(C)C(=O)NCCCn4ccnc4)ccc23)cc1 (stereo unspecified)	-9%	21µM*	18µM*	-10%	i	i
COc1ccccc1CNc1cc(CSc2ccc(Cl)cc2)nc(C)n1	?	?	?	?	?	15µM*
CN(C)C(=O)c1cnc(-c2ccccc2)nc1-c1ccccc1	-4%	-28%	-12%	-3%	i	i
COc1ccc(-c2cc(C(F)(F)F)nc(N3CCOCC3)n2)cc1OC	2%	10µM*	?	1%	i	?
O=S(=O)(NCC1CCCO1)c1ccc(S(=O)(=O)N(Cc2ccccc2F)C2CCCCC2)cc1 (stereo unspecified)	6%[9.24 µM]	?	13µM*	?	i	?
CCC1CCCCN1CCCNC(=O)c1cc2c(Cl)nc3ccc(C)cc3c2s1 (stereo unspecified)	.	4.6µM*	5.2µM*	.	i	i
CN(C)c1ccc(CNC(=O)c2ccc(NC(=O)c3nsc4ccccc34)cc2)cc1	.	?	-29%	.	i	i
Cc1ccc(S(=O)(=O)N2CCN(c3nc(-n4cncn4)nc4ccccc34)CC2)cc1	10%	?	5%	2%	.	.
Cc1cc(C(=O)OCC(=O)N2CC(=O)Nc3ccccc32)c(C)n1-c1ccccc1	7%	?	-11%	10%	i	16µM*
Fc1ccc(CN2CCN3CCCC3C2C2CCCCC2)cc1F (stereo unspecified)	?	18µM*	23µM*	-28%	i	i
COc1ccc(C)cc1N(C)C(=O)c1c2c(nc3ccccc13)C(=O)N(C1CCCCC1)C2	.	?	?	.	i	i
COc1ccc(-c2cc(C(F)(F)F)nc(SCCC(=O)N3CCN4CCCC4C3)n2)cc1 (stereo unspecified)	-2%[9.24 µM]	26µM*	?	-1%	i	?
SMILES	HT1080 IDH1KD tx	TDP1 cell noCPT	DT40 TDP1 CPT	HT1080-NT tox	KB-3-1 cytotox	KB-V1 MDR tox
CC(C)(C)OC(=O)N(CCc1ccccc1)Cc1ccc(OCc2cccc(NC(=O)C3CCCC3)c2)cc1	5%	6.5µM*	5.2µM*	4%	i	i
CN(C)CCCN(C(=O)c1ccc(S(=O)(=O)N2CCCCCC2)cc1)c1nc2cc3c(cc2s1)OCO3	-20%	?	?	-22%	i	i
Cc1c(C(=O)N(C)C)sc2c1c(=O)n(-c1ccc(F)cc1)c(=O)n2Cc1ccccc1C#N	.	-1%	-24%	.	i	i
Cc1cc(C)n2c(Nc3ccc4c(c3)OCCO4)c(-c3ccc(Cl)cc3)nc2n1	.	?	?	.	i	i
CN1/C(=C\C(=O)c2cccs2)Sc2ccccc21	?	10µM*	?	?	i	?
Cc1ccc(NC(=O)c2sccc2SCc2cccc(C(F)(F)F)c2)cc1	?	18µM*	18µM*	-5%	i	?
CCOC(=O)c1c(N)sc2c1CCC1C(=O)N(C3CCCCC3)C(=O)C21 (stereo unspecified)	-21%	26µM*	?	-6%	i	?
CCCC1CCC(C(=O)Nn2c(C)nc3ccccc3c2=O)CC1 (stereo unspecified)	-4%	?	-20%	0%	i	?
CCCNC(=O)C1(C)CCN(Cc2ccc(-c3ccccn3)cc2)C1 (stereo unspecified)	1%	?	?	3%	i	i
CN1CCN2c3ccccc3CC(C#N)(C#N)C2C1 (stereo unspecified)	7%	5%	-6%	17%	i	i
COC(=O)c1sc(S(=O)(=O)N2CCC(C(N)=O)CC2)c(C(=O)OC)c1C	-8%	-10%	1%	-1%	i	i
O=C(NCCc1nc2ccccc2n1CCOc1ccc2ccccc2c1)C1CCCCC1	.	?	?	.	i	i
CCOc1ccc(CCNC(=O)c2nnc(Cc3cc(OC)c(OC)c(OC)c3)o2)cc1OCC	.	?	21µM*	.	i	i
CCOC(=O)c1cnc2c(OC)cccc2c1NCc1cccnc1	-3%	-5%	-5%	-7%	?	i
